Source: PubChem BioAssay (several laboratories)
RecA splice inh: Mtb RecA intein splicing inhibitors, primary screen, biochemical, fluorescence, HTS. Protein RecA (Mycobacterium tuberculosis (strain ATCC 25618 / H37Rv)), P9WHJ3. cell-free RecA intein splicing. inhibition, % (no concentration beside the values). 290,000 compounds, 0.75% hits; in the data active = inhibition above about 30%;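 also: 0% = vehicle wells and 100% = reference inhibitor control wells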
Mtb bLac sens: beta-lactam sensitization of Mtb H37Rv, H37Rv | 330,000 compounds, 0.27% hits | M. tuberculosis H37Rv growth with meropenem, percent inhibition | AID 434955, 2010 | inhibition, % at 25 µM;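 also: growth measured after seven days incubation then overnight dye step; 0% = bacteria only wells and 100% = bacteria with antibiotic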
CCHF vOTU inh: CCHFV vOTU protease inhibitors, primary screen, biochemical, Pep-AMC substrate, fluorescence | inhibition, % at 11.5 µM | 370,000 compounds, 0.55% hits | AID 651958, 2012 | Crimean-Congo hemorrhagic fever virus L polyprotein viral ovarian tumor (vOTU) protease …; in the data active = inhibition above about 30%; also: 0% = vehicle wells with enzyme and 100% = no enzyme wells
Rv3671c protease: Rv3671c serine protease inhibitors, primary screen, biochemical, fluorescence polarization, M. tuberculosis H37Rv | 320,000 compounds, 0.048% hits | P9WHR9 | inhibition, % at 5.96 µM; in the data active = inhibition above about 38%;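 also: extracellular domain of Rv3671c used as enzyme; 0% = enzyme with DMSO and 100% = no enzyme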
Mtb UGM inh: M. tuberculosis UGM enzyme inhibitors, primary screen, biochemical, fluorescence polarization, single point. UDP-galactopyranose mutase (Mycobacterium tuberculosis (strain ATCC 25618 / H37Rv)), …. purified UGM, fluorescence polarization probe displacement. inhibition, % at 10 µM. 320,000 compounds, 0.06% hits. AID 504406, 2011; in the data active = inhibition above about 10%, passing the limit was not always enough
GFP chromo cs: counter-screen: blocks GFP chromophore formation, dose response, counter-screen, biochemical, fluorescence, homogeneous; cell-free GFP chromophore formation; EC50, µM; shares compounds with RecA splice inh; 2,100 compounds, 83% hits
Numbers without * were called inactive; / = no result shown. Hits are enriched below; roughly 1.2% of the tested compounds scored in any of these assays. Unless noted, no rule for the calls is given here.

SMILES	RecA splice inh	Mtb bLac sens	CCHF vOTU inh	Rv3671c protease	Mtb UGM inh	GFP chromo cs
COC(=O)[C@]12C[C@H](CC(=O)N3CCN(C(=O)C4CC4)CC3)C(=O)N(CCc3ccc(OC)c(OC)c3)C1=C[C@H](C1CCCC1)O[C@@H]2C	/	/	0	/	/	/
COc1cccc(/C=N/NC(=O)c2ccc(=O)n(C)c2)c1OC	-2	2	1	-5	-1	/
CC(=O)C1=C(c2ccc(Br)cc2)C(=O)c2ccccc2C1=O	58*	98	23	-23	2	3.1*
O=C(Sc1nnc(-c2ccccc2)o1)N1c2ccccc2Sc2ccccc21	57*	91	-5	0	1	0.92*
CCOC(=O)c1cnc(-c2ccccc2)nc1C(F)(F)F	-1	-4	-7	0	-1	/
COc1ccc(NS(=O)(=O)c2ccc(C)cc2)c([N+](=O)[O-])c1	0	-1	12	-7	0	/
COc1ccc(NC(=O)Nc2cc(C)nn2-c2ccccc2)cc1	/	/	-5	/	/	/
COC(=O)c1ccccc1OC(=O)c1ccc(Br)o1	38*	83	0	9	-1	>38
Cc1cccc(N=C/C(C(=O)C(F)(F)F)=C(\O)c2ccco2)c1	-1	1	6	0	0	/
CCCCCCCCN1C(=O)[C@@H](CC(=O)NCc2cccs2)C[C@@]2(C(=O)OC)C1=C[C@H](COCc1ccccc1)O[C@@H]2C	/	/	23	/	/	/
COC(=O)CN1C(=O)C2(C(C#N)=C(N)Oc3n[nH]c(-c4cccs4)c32)c2ccccc21 (stereo unspecified)	9	-4	10	0	4	/
COC(=O)C1=C(c2ccc(OC(F)(F)F)cc2)C[C@@H]2CC[C@H]1N2C(=O)NCCOc1ccccc1Cl	/	6	29	2	-3	/
O=C(CCN1CCOCC1)c1ccc(N2CCCCC2)cc1	/	/	19	4	-1	/
COc1ccc(S(=O)(=O)Nc2ccc(O)c3ccccc23)cc1	96*	30	82*	-75	-1	0.14*
CN1C(=O)C[C@@](C#N)(C(=O)NCC(F)(F)F)[C@H]1c1ccccc1	/	/	-6	/	/	/
CC1CCc2c(c3ccccc3n2C(=O)CCl)C1 (stereo unspecified)	41*	1	24	-5	-3	0.69*
Cc1nn(Cc2ccccc2)c2c1C(c1ccc(Cl)cc1)C(C#N)=C(N)O2 (stereo unspecified)	60*	3	20	6	3	16*
CCCc1nnc(NC(=O)c2nc(S(=O)(=O)Cc3cccc(C)c3)ncc2Cl)s1	85*	3	6	-7	0	>38
C[C@@H]1COc2cc(F)ccc2S(=O)(=O)N1C	/	/	0	/	/	/
COC(=O)C1CN(C2CCCC2)CCS(=O)(=O)N1Cc1cn(Cc2ccc(F)cc2)nn1 (stereo unspecified)	/	/	1	/	/	/
CCN(Cc1cn(Cc2ccc(C)cc2)nn1)S(=O)(=O)c1ccccc1Br	/	/	-8	/	/	/
Cc1ccccc1CS(=O)(=O)c1ncc(Cl)c(C(=O)Nc2ccc(F)cc2)n1	34*	1	19	-16	1	8.6*
COc1ccc(S[C@]2(C(=O)N3CCN(c4ncccn4)CC3)CC(=O)N(c3ccc(C#N)cc3)[C@@H]2c2ccc(OC)cc2)cc1	/	/	1	/	/	/
C/C(=C\c1ccco1)C1C(C#N)=C(N)Oc2n[nH]c(-c3ccccc3)c21 (stereo unspecified)	77*	-1	3	3	0	18*
CS(=O)(=O)c1nc(-c2ccco2)cc(C(F)(F)F)n1	40*	100	/	-2	6	>38
SMILES	RecA splice inh	Mtb bLac sens	CCHF vOTU inh	Rv3671c protease	Mtb UGM inh	GFP chromo cs
CCOc1ccc(NC(=O)CN(C)C(=O)c2cc(C)oc2C)cc1OCC	1	-6	-3	3	1	/
CC(=O)N(CN1C(=O)c2ccccc2C1=O)c1cccc(C)c1	-2	-2	-1	1	-2	/
C=CCN1C(=O)[C@@H](CC(=O)NCC2CCCCC2)[C@]2(C(=O)OCC)CCCCC/C=C/12	/	/	15	/	/	/
Nc1cc(N)c(OCC(F)(F)F)cc1OCC(F)(F)F	92*	-18	/	-56	-3	7.6*
CCOC(=O)Cc1[nH]nc2c1C(c1cccc(OC)c1OC)C(C#N)=C(N)O2 (stereo unspecified)	45*	-3	0	0	0	>38
C=CCN1C(=O)[C@@H](CC(=O)NCc2ccc(C)o2)[C@]2(C(=O)OC)CCCCC=C12	/	/	0	/	/	/
N#CC1=C(N)Oc2n[nH]c(-c3cccs3)c2C1C1CCCCC1 (stereo unspecified)	19	-7	12	-15	1	/
CCOC(=O)Cc1[nH]nc2c1C(c1cc(OC)ccc1OC)C(C#N)=C(N)O2 (stereo unspecified)	63*	0	1	6	1	4.6*
Cn1c(=O)c([N+](=O)[O-])c(-n2cnc3ccccc32)c2ccccc21	63*	-10	-4	0	0	22*
Cc1[nH]n(-c2ccccc2)c(=O)c1/C=N/NC(=O)c1ccc(O)cc1O	41*	3	/	15	2	2.8*
Cc1nc(COC(=O)c2cc(O)c3ccccc3c2O)cs1	56*	/	21	/	/	6.2*
COC(=O)C1CN(C2CCCC2)CCS(=O)(=O)N1Cc1ccc(OC)cc1 (stereo unspecified)	/	/	-5	/	/	/
Cc1ccc(/C=C2\SC(N3CCN(C(c4ccccc4)c4ccccc4)CC3)=NC2=O)o1	33*	74	7	-7	0	>38
Clc1ccc(-n2nnnc2Sc2ncnc3sccc23)cc1	39*	100	0	-10	0	10*
NC(=O)c1c(N)[nH]c(C(=O)c2ccccc2)c1-c1ccccc1	/	/	10	/	/	/
COC(=O)c1ccc(-n2c(C)ccc2-c2ccccc2)cc1	3	92	-11	0	-2	/
CN1C(=O)/C(=N\OC(=O)c2cccc3ccccc23)c2ccccc21	38*	15	9	-6	0	32*
